# About 2,000 (36%) of roughly 5,500 compounds were called active. About 18% were inconclusive and are not listed. This is one part of the list. Unmarked numbers belong to inactive results. No stated cut-off is given here; in the data, active means normalized growth mostly below about 0.91 (no sharp cut-off); inconclusive means no clear call, values can overlap the other calls; inactive means mostly above about 0.92.
# Assay: chemical genetic growth profiling, strain panel (AID 1159580);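 further: tested at 20 µM; growth read once vehicle control cultures reached saturation at 30 °C; 1 = growth at the plate median or of vehicle wells; lower values mean less growth of the strain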
# Settings: S. cerevisiae deletion strains, growth OD
compound,measurement,setting,value
Cc1cc(C(=O)N(c2ccccc2)C(C)C2CC2)c(Cl)cc1Cl (stereo unspecified),normalized growth,"locus YAR019C, strain CDC15, hits give low values",0.987
same,normalized growth,"locus YBL105C, strain PKC1, hits give low values",0.984
same,normalized growth,"locus YBR135W, strain CKS1, hits give low values",0.984
same,normalized growth,"locus YBR136W, strain MEC1, hits give low values",0.987
same,normalized growth,"locus YBR160W, strain CDC28, hits give low values",0.991
same,normalized growth,"locus YDL017W, strain CDC7, hits give low values",0.978
same,normalized growth,"locus YDL028C, strain MPS1, hits give low values",0.982
same,normalized growth,"locus YDL101C, strain DUN1, hits give low values",0.98
same,normalized growth,"locus YDL108W, strain KIN28, hits give low values",0.978
same,normalized growth,"locus YDL132W, strain cdc53, hits give low values",0.973
same,normalized growth,"locus YDL214C, strain PRR2, hits give low values",0.955
same,normalized growth,"locus YDR052C, strain DBF4, hits give low values",0.985
same,normalized growth,"locus YDR054C, strain cdc34, hits give low values",0.966
same,normalized growth,"locus YDR226W, strain ADK1, hits give low values",0.971
same,normalized growth,"locus YDR477W, strain SNF1, hits give low values",0.942
same,normalized growth,"locus YER123W, strain YCK3, hits give low values",0.943
same,normalized growth,"locus YER133W, strain GLC7, hits give low values",0.938
same,normalized growth,"locus YFL009W, strain cdc4, hits give low values",0.973
same,normalized growth,"locus YFL029C, strain CAK1, hits give low values",0.984
same,normalized growth,"locus YFR003C, strain YPI1, hits give low values",0.979
same,normalized growth,"locus YFR019W, strain FAB1, hits give low values",0.968
same,normalized growth,"locus YFR028C, strain CDC14, hits give low values",0.979
same,normalized growth,"locus YGR040W, strain KSS1, hits give low values",0.944
same,normalized growth,"locus YGR052W, strain FMP48, hits give low values",0.949
same,normalized growth,"locus YGR092W, strain DBF2, hits give low values",0.989
same,normalized growth,"locus YHR030C, strain SLT2, hits give low values",0.8 (active)
same,normalized growth,"locus YHR079C, strain IRE1, hits give low values",0.97
same,normalized growth,"locus YHR082C, strain KSP1, hits give low values",0.99
same,normalized growth,"locus YHR205W, strain SCH9, hits give low values",0.985
same,normalized growth,"locus YIL147C, strain SLN1, hits give low values",0.983
same,normalized growth,"locus YJL095W, strain BCK1, hits give low values",0.939
same,normalized growth,"locus YJL128C, strain PBS2, hits give low values",0.92
same,normalized growth,"locus YJL157C, strain FAR1, hits give low values",0.957
same,normalized growth,"locus YJR016C, strain ILV3, hits give low values",0.976
same,normalized growth,"locus YJR066W, strain TOR1 (second series), hits give low values",0.921
same,normalized growth,"locus YJR066W, strain TOR1, hits give low values",1.03
same,normalized growth,"locus YKL048C, strain ELM1, hits give low values",0.966
same,normalized growth,"locus YKL067W, strain YNK1, hits give low values",0.955
same,normalized growth,"locus YKL101W, strain HSL1, hits give low values",0.953
same,normalized growth,"locus YKL193C, strain SDS22, hits give low values",0.977
same,normalized growth,"locus YKL203C, strain TOR2, hits give low values",1.01
same,normalized growth,"locus YLR113W, strain HOG1, hits give low values",0.808 (active)
same,normalized growth,"locus YLR133W, strain CKI1, hits give low values",0.965
same,normalized growth,"locus YLR403W, strain SFP1, hits give low values",0.993
same,normalized growth,"locus YML070W, strain DAK1, hits give low values",0.925
same,normalized growth,"locus YMR001C, strain CDC5, hits give low values",0.982
same,normalized growth,"locus YMR205C, strain PFK2 (second series), hits give low values",0.958
same,normalized growth,"locus YMR277W, strain FCP1, hits give low values",0.972
same,normalized growth,"locus YNL006W, strain LST8, hits give low values",0.989
same,normalized growth,"locus YNL020C, strain ARK1, hits give low values",0.95
same,normalized growth,"locus YNL161W, strain CBK1, hits give low values",0.979
same,normalized growth,"locus YNL183C, strain NPR1, hits give low values",1.02
same,normalized growth,"locus YNL207W, strain RIO2, hits give low values",0.978
same,normalized growth,"locus YNL222W, strain SSU72, hits give low values",0.988
same,normalized growth,"locus YNL307C, strain MCK1 (second series), hits give low values",0.941
same,normalized growth,"locus YOL078W, strain AVO1, hits give low values",0.98
same,normalized growth,"locus YOL136C, strain PFK27, hits give low values",0.936
same,normalized growth,"locus YOR061W, strain CKA2, hits give low values",0.958
same,normalized growth,"locus YOR119C, strain RIO1, hits give low values",1.02
same,normalized growth,"locus YOR231W, strain MKK1, hits give low values",0.95
same,normalized growth,"locus YOR329C, strain SCD5, hits give low values",0.984
same,normalized growth,"locus YPL031C, strain PHO85, hits give low values",0.939
same,normalized growth,"locus YPL153C, strain RAD53, hits give low values",0.921
same,normalized growth,"locus YPL204W, strain HRR25, hits give low values",0.918
same,normalized growth,"locus YPL209C, strain IPL1, hits give low values",0.985
same,normalized growth,"locus YPL256C, strain CLN2, hits give low values",0.848 (active)
same,normalized growth,"locus YPR025C, strain CCL1, hits give low values",0.991
same,normalized growth,"locus YPR106W, strain ISR1, hits give low values",0.982
same,normalized growth,"locus YPR111W, strain DBF20, hits give low values",0.97
same,normalized growth,"strain NNK1, hits give low values",0.976
same,normalized growth,"strain TSCII, hits give low values",0.983
